# Bioassay records deposited in PubChem by The Scripps Research Institute Molecular Screening Center.
# A selection: hits, their analogues and other compounds. The true share with any hit is near 4.1%.
# ssDAF12 agonist: activators of S. stercoralis DAF-12 nuclear receptor; HEK293 ssDAF-12/GRIP1 lit1-tk-luc reporter, luminescence; % of 3 µM dafachronic acid response; activation, % at 6.8 µM; hit rate 1% among 370,000;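 active = activation above the mean over all tested compounds plus 3 SD, cut at about 0.9% in these data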;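 note: 0% = DMSO-only wells and 100% = 3 µM delta7-dafachronic acid wells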
# hcDAF12 agonist: activates DAF-12 receptor from parasite H. contortus; HEK293 hcDAF-12 lit1-tk-luc reporter, luminescence; 0% DMSO, 100% Δ7-dafachronic acid; activation, % at 6.8 µM; hit rate 1.4% among 370,000;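 active = activation above the mean of all tested compounds plus 3 SD, cut at about 5.5% in these data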;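 note: 100% = response to 3 µM Δ7-dafachronic acid high control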
# DAX1 inh-1: inhibitors of DAX1 repression of SF-1 activated StAR promoter; HEK293T StAR-luciferase reporter, SF-1/DAX-1 repression relief; inhibition, % at 6.8 µM; hit rate 1.1% among 370,000; AID 652010;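 active = inhibition above the mean over all tested compounds plus 3 SD, cut at about 3.6% in these data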;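 note: 0% = DAX-1 cells with DMSO and 100% = cells lacking DAX-1 with DMSO; higher inhibition means more luminescence from relief of DAX-1 repression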
# DAX1 inh-2: inhibits human nuclear receptor DAX1 | P51843 | HEK293 Gal4-DAX1 luciferase reporter, luminescence | inhibition, % at 6.75 µM | hit rate 0.99% among 340,000 | AID 504766;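 active = inhibition above the mean over all tested compounds plus 3 SD, cut at about 4.2% in these data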;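 note: 0% = DAX1-transfected cells with DMSO and 100% = empty-vector control cells with DMSO; inhibition shows as a rise in luminescence from relieved DAX1 repression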
# Target sequence (P51843 207-470 limits assumed): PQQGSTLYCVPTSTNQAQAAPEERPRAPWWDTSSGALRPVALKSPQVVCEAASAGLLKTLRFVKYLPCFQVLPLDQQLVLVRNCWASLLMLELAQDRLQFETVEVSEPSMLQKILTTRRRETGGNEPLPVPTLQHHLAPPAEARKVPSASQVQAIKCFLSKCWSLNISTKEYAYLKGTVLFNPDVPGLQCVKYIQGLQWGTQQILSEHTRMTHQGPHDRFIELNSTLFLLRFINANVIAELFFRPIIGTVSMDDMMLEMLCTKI
# hgDAF12 agonist: agonists of H. glycines DAF-12 nuclear receptor. HEK293 GAL4-hgDAF12 UAS-luciferase reporter, agonist luminescence; normalized to butyrate control. activation, % at 6.8 µM. hit rate 1.8% among 370,000. AID 687014;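 active = activation above a cutoff set at the mean of all screened compounds plus 3 SD, cut at about 10% in these data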;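 note: 0% = DMSO wells and 100% = sodium butyrate wells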
# hgDAF12 ag: confirmation of H. glycines DAF-12 agonists; HEK293 GAL4-hgDAF12 luciferase reporter, agonist mode; percent of butyrate response; activation, % at 6.8 µM; hit rate 80% among 3,300; shares compounds with hgDAF12 agonist;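 active = mean activation over triplicate wells above the hit cutoff derived from the earlier primary screen, cut at about 11% in these data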;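 note: 0% = DMSO low control and 100% = 2 mM sodium butyrate high control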
# LXRb DAF12 ctr: LXR-beta agonism as DAF-12 counter-screen; HEK293 Gal4-LXR luciferase reporter, 24 h; shares compounds with hgDAF12 agonist; activation, % at 6.8 µM; AID 743051; 3,300 tested, under 10 active;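 active = mean activation of the triplicate above a set limit carried over from the primary screen, none filed active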
# Target sequence (P55055 whole entry, looked up, the tested form may be a part): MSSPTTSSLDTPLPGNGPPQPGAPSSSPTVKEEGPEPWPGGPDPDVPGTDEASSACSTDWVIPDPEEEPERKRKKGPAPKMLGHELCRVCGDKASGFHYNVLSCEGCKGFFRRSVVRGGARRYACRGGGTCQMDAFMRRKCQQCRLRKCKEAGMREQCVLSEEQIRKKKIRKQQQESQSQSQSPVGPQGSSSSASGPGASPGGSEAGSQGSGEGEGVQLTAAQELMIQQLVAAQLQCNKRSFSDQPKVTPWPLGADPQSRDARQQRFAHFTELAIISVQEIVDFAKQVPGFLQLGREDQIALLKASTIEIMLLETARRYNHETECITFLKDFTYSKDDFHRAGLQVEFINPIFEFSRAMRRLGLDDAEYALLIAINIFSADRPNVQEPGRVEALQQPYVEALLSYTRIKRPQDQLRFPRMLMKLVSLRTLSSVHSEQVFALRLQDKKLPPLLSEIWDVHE
# * marks the source's active call; other numbers are inactive results; / = not tested or not shown.
SMILES,ssDAF12 agonist,hcDAF12 agonist,DAX1 inh-1,DAX1 inh-2,hgDAF12 agonist,hgDAF12 ag,LXRb DAF12 ctr
CCOc1ccc(-c2cnc3cccnn23)cc1,0.0,4.5,3.5,/,15.0*,11.2*,0.5
Cc1ccc(C(=O)Nc2cc3c(cc2Cl)OCCCO3)cc1,0.8,3.6,1.9,2.5,16.7*,12.9*,0.5
COc1ccc(-c2cc(C(=O)NCc3ccccc3)no2)cc1OC,-1.4,-1.6,-0.8,-0.2,19.7*,-2.1,0.0
O=C1CC(c2ccc3ccccc3c2)N=C2N(Cc3ccc4c(c3)OCO4)C/C(=C/c3ccccc3)N12 (centres undefined),-2.0,0.9,/,/,0.2,/,/
CCOC(=O)[C@@]12CCCC=C1N(CCc1ccc(Cl)cc1)C(=O)[C@H]2CC(=O)NCCCCc1ccccc1,-1.4,0.2,-1.4,/,-0.6,/,/
O=C(NNC1=NCCCCC1)Nc1cccc(Cl)c1,-0.4,4.9,1.5,1.2,18.5*,18.4*,0.4
Cc1nn(C(=O)CNC(=O)c2ccccc2)c(C)c1C,-1.2,-1.0,1.6,0.6,-0.8,/,/
Cc1ccc(NCCC(=O)c2cccs2)cc1C,0.6,4.3,2.4,0.7,14.8*,14.8*,0.7
CCCSc1nsc(NC(=O)CCC)n1,0.1,4.3,3.4,0.9,19.0*,14.8*,0.8
O=C(O)c1ccc(N2CCCCC2)cc1,-1.8,-0.7,-0.1,1.7,-0.2,/,/
COC(=O)[C@]12C[C@H](CC(=O)N3CCCC3)C(=O)N(Cc3ccco3)C1=C[C@H](C(C)C)O[C@@H]2C1CC1,-1.5,2.3,-0.3,/,-2.9,/,/
CC(=O)Nc1cccc(C(=O)N/N=C/c2ccccc2F)c1,0.9,5.3,3.7*,2.6,13.9*,20.1*,0.6
COc1ccc(C2NN=C(c3ccc(C)cc3)S2)cc1OC (centres undefined),0.2,3.2,3.1,3.9,17.8*,17.9*,0.9
CC(=O)CC[C@@H]1CC[C@]2(CCCN(C(=O)C3CCCC3)C2)O1,-0.8,2.5,0.5,/,-2.0,/,/
CC1CCC/C(=C\Nc2ccc(O)cc2)C1=O (centres undefined),-1.1,1.3,0.6,-0.1,2.8,/,/
Cc1ccc(/C=C\c2nccc3c2[nH]c2ccccc23)cc1,0.6,4.4,4.5*,2.1,15.4*,8.0,0.3
O=C(Nc1ccc(C(O)(C(F)(F)F)C(F)(F)F)cc1)c1ccc(Cl)cc1,-1.7,-0.9,/,/,14.4*,3.9,0.2
Cn1c(COc2ccc(F)cc2)nc2ccccc21,-0.2,4.1,0.7,2.2,9.3,/,/
CN(C)c1ccc(C=Cc2ccnc3ccccc23)cc1N,-0.5,2.3,0.6,/,17.5*,10.1,0.4
CCCCN1C(=O)/C(=C/C=C2\SCCN2C)SC1=S,-0.1,0.1,2.9,2.9,14.0*,10.3,0.5
COc1cccc(C2c3[nH]c4ccccc4c3C[C@H]3C(=O)N(C4CC4)CC(=O)N23)c1 (some centres undefined),-0.5,1.5,0.0,-0.3,-1.5,/,/
COc1ccc(S(=O)(=O)N2CCCc3nc(C)c(C)cc32)cc1,-0.6,-1.4,1.1,/,-2.7,/,/
CCC(c1nc2ccccc2[nH]1)N(C(=O)Cc1cc(OC)cc(OC)c1)c1ccc(N2CCOCC2)cc1 (centres undefined),-1.3,-0.7,-1.9,/,3.3,/,/
CC(=Nc1ccc(C)cc1C)c1sc2ccccc2c1O,1.9*,5.7*,4.2*,5.8*,21.0*,24.1*,1.3
C=CCN1C(=O)[C@H](CC(=O)NCc2cccc3ccccc23)[C@@]2(C(=O)OCC)CCCC=C12,-1.2,-0.8,-0.1,/,-3.9,/,/
SMILES,ssDAF12 agonist,hcDAF12 agonist,DAX1 inh-1,DAX1 inh-2,hgDAF12 agonist,hgDAF12 ag,LXRb DAF12 ctr
Cc1ccc(C(=O)C2CCN(CC(=O)N(C)C3CCCCC3)CC2)cc1,-1.8,-2.3,-1.2,/,1.0,/,/
COc1ccc(/C=C/C(=O)NC2=NCCS2)c(OC)c1,-0.7,5.2,/,/,14.0*,14.6*,0.6
CCN(Cc1cn(Cc2ccccc2)nn1)S(=O)(=O)c1ccc(N2CCCC2)cc1Br,-2.0,-2.5,-1.7,/,2.0,/,/
O=C(CSc1nccc(-c2cccs2)n1)Nc1ccc(Cl)cc1,-0.9,2.7,-1.3,-1.1,-0.1,/,/
Cc1ccc(/C=N/NC(=O)c2ccccn2)s1,-0.2,3.7,3.2,1.2,15.3*,14.0*,0.6
COc1ccc(OC)c(NC(=O)NC2CCCCCCC2)c1,-1.1,-1.2,0.2,-1.0,1.9,/,/
Cn1c(C(=O)N2CCN(Cc3ccc4c(c3)OCO4)CC2)cc2sccc21,-1.7,-3.2,-1.4,1.5,-2.6,/,/
Cc1nn(-c2ccccn2)c2c1-c1nc(N)ncc1CC2,0.2,1.0,1.9,0.8,18.4*,10.5*,0.3
COC(=O)[C@]12C[C@H](CC(=O)NCc3ccccc3)C(=O)N(CCc3ccc(OC)c(OC)c3)C1=C[C@H](COCc1ccccc1)O[C@@H]2C,-1.8,-3.6,-0.8,/,1.2,/,/
C=C(C)Cn1c(SCC(=O)N/N=C(\C)c2ccc(Br)cc2)nnc1-c1ccc(Br)cc1,-0.8,-1.8,-0.3,/,-2.9,/,/
Cc1ccc(NC(=O)N2CCC(c3ccccc3)C2)cc1C (centres undefined),0.4,2.7,3.6*,5.8*,14.6*,19.2*,0.7
COC(=O)[C@]12C[C@H](CC(=O)N3CCN(C(=O)c4ccco4)CC3)C(=O)N(Cc3ccco3)C1=C[C@H](COCc1ccccc1)O[C@@H]2C,-1.1,-2.4,-0.4,/,-2.9,/,/
CCCCOCC1CN(CCCC)S(=O)(=O)c2c(cccc2Sc2ccc(SC)cc2)O1 (centres undefined),-1.1,-1.9,0.8,/,-0.8,/,/
O=C(c1ccccc1C(=O)N1CCN(c2ccccc2)CC1)N1CCN(c2ccccc2)CC1,-0.3,-1.9,-0.5,-0.1,-1.8,/,/
Cc1nc2cc(C(=O)O)ccc2s1,0.3,2.6,2.0,1.2,14.9*,16.5*,0.6
Cc1cc(NC(=O)C2COc3ccccc3O2)no1 (centres undefined),-1.1,4.5,1.0,1.5,19.4*,4.6,0.2
O=[N+]([O-])c1ccc(O)c(/C=N/Nc2ccccc2Cl)c1,0.1,2.4,1.9,0.3,15.6*,10.2,0.7
CCOC(=O)[C@@]12CN(C(=O)OC(C)(C)C)CC=C1N(Cc1ccc(OC)cc1)C(=O)[C@H]2CC(=O)N1CCC(c2ccccc2)CC1,-1.7,-2.6,-1.4,/,-5.1,/,/
O=C(N/N=C/c1ccc(Cl)cc1Cl)c1cccc(F)c1,0.3,4.5,3.1,2.6,15.1*,15.3*,0.6
COc1ccccc1NC(=O)Nc1ccc(C(=O)N2CCCCC2)cc1,0.1,1.4,2.2,-0.9,13.6*,10.8*,0.5
Cc1ccc(-c2nnc(SCc3ccccc3F)o2)cc1,0.5,5.7*,3.5,3.0,15.8*,15.0*,0.8
O=C(NCc1ccccc1)c1cc(-c2cccc(O)c2)on1,-0.2,-0.2,2.4,0.1,18.1*,11.8*,0.4
CCOc1cc2c3c(c1)C1(Nc4ccccc4S1)C(=O)N3C(C)(C)CC2C (centres undefined),0.1,2.5,0.1,0.1,0.0,/,/
C/C(=N\NC(=O)c1cccs1)c1ccc2c(c1)OCO2,0.0,5.3,3.0,/,19.6*,7.9,0.2
